# Source: PubChem BioAssay
# LMNA splice mod: LMNA splicing modulation. HeLa LMNA splicing GFP/RFP minigene ratio, 48 h. Potency, µM (titrated, usually from 46.1 µM), most hits filed as inhibitors. 200,000 compounds, 0.01% hits; active means well fitted inhibition curve with a large enough effect in the signal ratio, with a control signal flat, not every such curve was filed as active; inconclusive means small, poorly fitted or top-dose-only effect, or effect the other way, or a change in a side signal; the % refers to the signal ratio
#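 S3 HeLa cells stably expressing lamin A-EGFP splicing minigene plus DsRed2, 600 cells/well, 48 h compound exposure at 37C. Laser-scanning cytometry; analysed as GFP (500-530 nm)/RFP (575-640 nm) total intensity ratio; 0.5% DMSO vehicle.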
# IMPase Li cell: membrane-permeable IMPase blocker, potentiated with lithium; AID 1457; Potency, µM (series often up to 59.4 µM), actives largely listed as inhibitors; CHO-M1 cells, IP1 TR-FRET (IP-One), carbachol + lithium; 210,000 compounds, 0.35% hits; active means well fitted inhibition curve with a large enough effect; inconclusive means small, poorly fitted or top-dose-only effect; inactive means no such curve, though single readings can be large or run the other way;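 further: IP1 builds up when IMPase is blocked and the TR-FRET signal falls; nearly all actives have a fitted effect of over 50% in size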
#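 CHO-M1, 2000 cells/well, 16–30 h culture; cpd + low Li+, 30 min 37C; lysis with d2-IP1/Eu-anti-IP1 Ab, 10 min RT; TR-FRET 665/620 ratio and 620 channel; AC50 via Hill.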
# IMPase inh: cell-permeable inhibitors of inositol monophosphatase (IMPase) | CHO-M1 cells, IP1 accumulation, HTRF TR-FRET ratio | inhibition (IP1 accumulation), % at 46.1 µM | P97697 | 120,000 tested, under 10 active | AID 901; active means well fitted curve in the direction sought with a large enough effect in the signal ratio, not every such curve was filed as active; inconclusive means small, poorly fitted or top-dose-only effect, or a change in a side signal; inactive means no such curve, though single readings can be large or run the other way; the % refers to the signal ratio;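 further: cells stimulated with carbachol in lithium chloride buffer; higher means more IMPase inhibition seen as more IP1 and lower FRET ratio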
# Target sequence (P97697 whole entry, looked up): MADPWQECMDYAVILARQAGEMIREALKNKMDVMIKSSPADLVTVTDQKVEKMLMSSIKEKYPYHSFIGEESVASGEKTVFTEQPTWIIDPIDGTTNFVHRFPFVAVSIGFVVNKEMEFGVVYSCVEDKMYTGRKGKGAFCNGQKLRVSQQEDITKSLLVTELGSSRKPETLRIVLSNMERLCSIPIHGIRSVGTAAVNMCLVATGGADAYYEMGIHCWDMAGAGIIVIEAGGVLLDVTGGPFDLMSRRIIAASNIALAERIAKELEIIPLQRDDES
#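 CHO-M1, 2000 cells/well, cultured 16–30 h; cpd up to 46 uM; carbachol (50 uM solution, stimulation buffer w/ 50 mM LiCl, pH 7.4), 30 min 37C; IP-One TR-FRET, 10 min RT; Ex 320/Em 665, 620; Hill-fit AC50.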
# A number is an active result; 0 = inactive; ? = inconclusive; - = no result given. This excerpt belongs to a sample that is enriched for hits.
SMILES,LMNA splice mod,IMPase Li cell,IMPase inh
O=C(O)C(Oc1nc(=S)[nH]c(=S)[nH]1)(c1ccc(Cl)cc1)c1ccc(Cl)cc1,-,0,-
NNc1nncn1N,-,0,-
CN(C)[C@@H]1C(=O)C(C(N)=O)=C(O)[C@]2(O)C(=O)C3=C(O)c4c(O)ccc(Cl)c4[C@](C)(O)[C@H]3C[C@@H]12,?,0,0
O=C(Oc1c(Cl)cc(Cl)c2ccccc12)N1CCCCC1,0,0,0
Cc1ccc2nc(N3CCN(C)CC3)[nH]c2c1,0,0,0
CCOc1ccc(-c2nc3ccc(-c4nc5ccc(N6CCN(C)CC6)cc5[nH]4)cc3[nH]2)cc1,-,13µM,-
COc1cccc2c1C(=O)c1c(O)c3c(c(O)c1C2=O)C[C@](O)(/C(C)=N\O)C[C@@H]3O[C@H]1C[C@H](N)[C@@H](O)[C@H](C)O1,-,0,-
O=C(Oc1c(Br)cc(Br)c2cccnc12)N1CCCCC1,-,13µM,-
CN(C)C1C(=O)C(C(N)=O)=C(O)[C@@]2(O)C(=O)C3=C(O)c4c(O)cccc4[C@@](C)(O)C3CC12 (stereo partly specified),-,4µM,-
